# S-ASM inh: inhibitors of human secretory acid sphingomyelinase. actives 0.006% (n = 340,000). Potency, µM (highest dose often 57.5 µM), actives largely listed as inhibitors. P17405. placental ASM, HMU-PC fluorogenic substrate, 60 min
# Target sequence (P17405 47-631 limits assumed): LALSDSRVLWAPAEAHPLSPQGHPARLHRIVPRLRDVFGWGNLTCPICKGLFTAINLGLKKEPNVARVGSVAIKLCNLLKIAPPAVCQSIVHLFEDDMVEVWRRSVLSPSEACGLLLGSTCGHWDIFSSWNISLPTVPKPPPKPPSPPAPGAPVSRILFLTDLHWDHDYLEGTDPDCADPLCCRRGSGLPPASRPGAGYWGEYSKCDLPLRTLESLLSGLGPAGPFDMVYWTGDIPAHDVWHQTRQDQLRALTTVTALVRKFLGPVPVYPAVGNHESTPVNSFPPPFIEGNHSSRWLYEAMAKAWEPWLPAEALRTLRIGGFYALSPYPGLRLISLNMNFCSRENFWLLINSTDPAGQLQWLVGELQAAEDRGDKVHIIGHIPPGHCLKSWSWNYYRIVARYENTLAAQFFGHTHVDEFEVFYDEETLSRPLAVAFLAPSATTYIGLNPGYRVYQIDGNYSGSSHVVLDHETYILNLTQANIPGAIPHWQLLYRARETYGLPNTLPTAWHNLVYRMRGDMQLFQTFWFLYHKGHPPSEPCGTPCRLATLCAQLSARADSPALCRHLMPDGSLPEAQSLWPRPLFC
#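 qHTS format. ASM enzyme prepared from human placenta hydrolyses the fluorogenic substrate HMU-PC0 (9 uM final) over 60 min at 37 °C after a 10 min compound preincubation.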
# IL-1B inflam inh: inflammasome signaling inhibition, IL-1 beta readout | THP-1 LPS/ATP IL-1B secretion, AlphaLISA, 16 h; stronger effect = lower value | activity change, % at 57.5 µM | actives 4.7% (n = 360,000); in the data active = activity change below about -50%; inconclusive = mostly about -30% to -49%
#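 THP-1 cells pretreated 1 hr with compounds (up to 57.5 uM final), then stimulated with LPS (250 ng/mL final) plus ATP (1.25 mM final); secreted IL-1B measured by AlphaLISA after 16 hr, decreased signal indicating inhibition.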
# TGFb inhibitor: TGF-b pathway inhibition | HepG2 CAGA-GFP TGF-b/SMAD3 reporter, GFP fluorescence, 18 h; TGF-beta stimulated, 500 pg/mL final | Potency, µM (highest dose often 46.1 µM), actives largely listed as inhibitors | actives 1.2% (n = 410,000) | AID 588855; note: nearly all actives have a fitted effect of over 65% in size
#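 HEPG2 CAGA-GFP cells (1000/well, DMEM with 1% FBS) were pre-incubated 2 h at 37 degrees C, given compound by pin tool, then stimulated with TGF-beta at 500 pg/mL final for 18 h before per-cell GFP fluorescence imaging.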
# HepG2 tox: counter-screen for TGF-b inhibitors: cytotoxicity in HepG2 cells. HepG2 CAGA-GFP viability, ATP luminescence, 18 h. Potency, µM (series often up to 46.1 µM), usual class: cytotoxic. actives 0.76% (n = 410,000)
#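 HepG2 CAGA-GFP cells (1000/well, DMEM with 1% FBS) received compound, then TGF-beta at 500 pg/mL final, and were incubated 18 hours at 37 degrees C. Viability was read by CellTiter-Glo luminescence. Media-only wells were set as complete cell-killing and DMSO as no toxicity.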
# DT40 TDP1 no CPT: qHTS for Inhibitors of human tyrosyl-DNA phosphodiesterase 1 (TDP1): qHTS in cells in absence of CPT; DT40 Tdp1-/- hTDP1 cells, no CPT, ATP luminescence, 48 h; actives 15% (n = 420,000); Potency, µM (highest dose often 46.2 µM), most hits filed as inhibitors; AID 686978, 2013; note: nearly all actives have a fitted effect of over 55% in size
#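 Chicken DT40 Tdp1-/- cells complemented with human TDP1, screened without camptothecin (DMSO vehicle only), 400 cells/well. Compounds pin-transferred, cells incubated at 37 °C for at least 48 hr. Growth read as ATP-dependent luminescence (CellTiter-Glo, 30 min at RT).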
# DT40 TDP1 CPT: growth inhibition of DT40 Tdp1-/-;hTDP1 cells with camptothecin (screen for TDP1 inhibitors). chicken DT40 Tdp1-/-;hTDP1 cells + 20 nM CPT, ATP luminescence, 48 h. Potency, µM (series often up to 46.2 µM), actives largely listed as inhibitors. actives 12% (n = 420,000). AID 686979; note: nearly all actives have a fitted effect of over 55% in size
#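 Chicken DT40 Tdp1-/- cells complemented with human TDP1, 400 cells/well, exposed to compounds plus 20 nM camptothecin for at least 48 h at 37 C; viability read as ATP content by CellTiter-Glo luminescence.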
# Numbers stand for hits; i = inactive; ? = inconclusive; nt = no result shown; [ ] = remark or other dose. Rows were chosen to be rich in hits. Some 19% of all compounds tested hit in one or more screens of this group. Unless noted, calls come from the whole dose curve; as a rule, active = well fitted curve in the direction sought with a large enough effect; inconclusive = small, poorly fitted or top-dose-only effect, or another doubt; inactive = no such curve, though single readings can be large; an effect the other way counts as inactive or inconclusive.
SMILES,S-ASM inh,IL-1B inflam inh,TGFb inhibitor,HepG2 tox,DT40 TDP1 no CPT,DT40 TDP1 CPT
CCOc1ccc(/C=N/NS(=O)(=O)c2ccc(C)cc2)cc1OC,i,i,i,i,i,i
O=C(/C=C/c1cccc(Cl)c1)c1ccc([N+](=O)[O-])o1,i,-102,3.5µM,13µM,0.58µM,0.58µM
Cc1c(C(=O)NCc2ccccc2Cl)sc2ncnc(NCC3CCCO3)c12 (stereo unspecified),nt,nt,nt,nt,i,i[9.04 µM]
O=C1SC(SC(=Nc2ccccc2)Nc2ccccc2)C(=O)N1c1ccccc1 (stereo unspecified),i,i,i,i,?,15µM
CCN(c1cccc(C)c1)S(=O)(=O)c1cc(Br)cc2c1N(C(C)=O)C(C)C2 (stereo unspecified),nt,nt,?,i,21µM,23µM
Cc1ccc([N+](=O)[O-])cc1S(=O)(=O)Nc1ccc(C(=O)NCC2CCCO2)cc1 (stereo unspecified),i,i,i,i,?,i
Cc1c(C(=O)Nc2nc(-c3ccc(F)cc3)ns2)oc2ccc(Cl)cc12,nt,nt,i,i,i,i
Cc1ccc(CSc2ccc3nnc(CCNS(=O)(=O)c4ccc(C)cc4)n3n2)cc1,nt,nt,?,i,?,16µM
CCOc1cc(C2C(C#N)=C(N)Oc3n[nH]c(CC)c32)ccc1OCCN1CCOCC1 (stereo unspecified),i,-61,i,i,i,i
Cc1cccc(N2CCN(C(=O)c3cnn(-c4ccc(F)cc4F)c3C3CCN(C(=O)OC(C)(C)C)CC3)CC2)c1C,nt,nt,i,i,20.6µM,20.6µM
Cc1c(C(=O)NCc2cccc([N+](=O)[O-])c2)sc(=O)n1Cc1ccc(F)cc1,nt,?,i,i,?,16.4µM
COc1ccc(S(=O)(=O)N2CCN(c3ccc(C)cc3C)CC2)cc1OC,i,i,i,i,?,20.6µM
Cc1cccc(N2CCN(C(=O)COc3ccc4c(C)cc(=O)oc4c3C)CC2)c1C,i,?,?,i,15µM,13µM
CC(=O)c1ccc(S(=O)(=O)NC2CC2)cc1,i,i,i,i,i,i
CC1CC(OC(=O)C(O)c2ccccc2)CC(C)(C)C1 (stereo unspecified),nt,nt,nt,nt,7.5µM,?
COc1ccc(N(CC(=O)Nc2ccc(C(N)=O)cc2)S(=O)(=O)c2ccc(C)c([N+](=O)[O-])c2)cc1,i,i,i,i,i,i
O=C(NNS(=O)(=O)c1ccccc1Cl)c1nn(-c2ccc(F)cc2)ccc1=O,i,i,i,i,i,i
CCC(Oc1ccccc1OC)C(=O)Nc1ccc2c(c1)OCO2 (stereo unspecified),i,i,i,i,i,i
CC(=O)N1CCc2c(sc(NC(=O)c3ccc(S(=O)(=O)N(C)C)cc3)c2C#N)C1,i,i,i,i,i,i
CC(N)c1csc(Nc2ncccn2)n1 (stereo unspecified),nt,i,i,i,?,i
CCOC(=O)[C@]12CCC=C1N(Cc1ccc3c(c1)OCO3)C(=O)[C@H](CC(=O)NCc1ccccc1)C2,nt,i,nt,nt,?,?
COc1ccc(NC(=O)c2ccco2)cc1NC(=O)c1ccc(OC(C)C)cc1,nt,nt,i,i,21µM,?
COc1ccc(C(=O)/C=C/c2ccc(O)cc2)c(O)c1C/C=C(\C)CCC=C(C)C,?,-86.5,?,i,?,?
COc1ccccc1-c1cc(C(=O)Nc2cc(OC)c(OC)c(OC)c2)no1,nt,nt,i,i,0.65µM,0.52µM
COC1(OC)C(/C=C/c2ccc(Cl)cc2)C(C#N)(C#N)C1(OC)OC (stereo unspecified),i,-102,?,i,8.2µM,8.2µM
SMILES,S-ASM inh,IL-1B inflam inh,TGFb inhibitor,HepG2 tox,DT40 TDP1 no CPT,DT40 TDP1 CPT
O=C(CSc1nc(-c2ccc(F)cc2)[nH]c1-c1ccccc1)Nc1ccccc1,nt,nt,?,i,11.6µM,18.4µM
O=C(NCCCN1CCCCCC1)[C@@H](c1ccccc1)C1CCCCC1,nt,nt,nt,nt,11µM,11µM
NCC1CC2c3ccccc3C1c1ccccc12 (stereo unspecified),i,-78,i,i,?,i
CN1c2ccc(Cl)cc2-c2nc(SCC(=O)NCc3ccccc3)ncc2S1(=O)=O,nt,nt,i,i,?,?
COc1cccc(C(C(=O)NC2CCCCC2)N(C(=O)CNC(=O)c2ccco2)c2cccnc2)c1 (stereo unspecified),i,i,i,i,i,i
Cc1nc(NC(=O)c2c(-c3ccccc3)c(-c3ccccc3)nn(C)c2=O)sc1C,nt,nt,i,i,0.58µM,0.46µM
COc1ccc(C(=O)N2CCCC(C)(C(=O)NS(=O)(=O)C3CC3)C2)c(OC)c1 (stereo unspecified),nt,i,i,i,3.7µM,2.1µM
CCOc1ccccc1NC(=O)CSc1nc2ccccc2nc1Cc1ccc(C)cc1,nt,nt,i,i,?,?
COc1cccc(C2C(C#N)=C(N)N(N(C)C)C3=C2C(=O)CCC3)c1 (stereo unspecified),i,i,i,i,i,i
COc1cc(/C=C2\SC(=S)N(CCC(=O)Nc3ccccc3O)C2=O)cc(OC)c1OC,?,i,i,i,?,?
CCN(CC)c1ccc(Nc2cc3n(c(=O)n2)CCc2cc(OC)c(OC)cc2-3)cc1,i,-95,i,i,?,i
O=C(NNC(=O)C12CC3CC(CC(Cl)(C3)C1)C2)c1csc(N2CCOCC2)n1,i,i,i,i,?,i
CC(C)C(=O)Nc1ccc(-c2nc3cccnc3o2)cc1,i,i,?,i,i,i
CCCn1nc([N+](=O)[O-])c(C(C#N)c2nc3ccccc3o2)c(Cl)c1=O (stereo unspecified),i,-82.0,?,i,i,?
CCCOc1cccc(C(=O)Nc2ccc3c(c2)OCCO3)c1,i,i,i,i,23.1µM,i
CCN(CC)S(=O)(=O)c1ccc(N2CCOCC2)c(NC(=O)c2cccc3c(=O)c(C)c(-c4ccccc4)oc23)c1,i,i,i,i,9.2µM,5.8µM
O=C(CSc1nc2scc(-c3ccccc3)c2c(=O)[nH]1)N1CCOCC1,i,i,i,i,i,?
COC1=C(c2ccccc2)C(=O)c2ccccc2C1=O,i,-169,11µM,22µM,16µM,23µM
CCOc1ccccc1N(CC)C(=O)c1cc2c(=O)n(CC)c3ccccc3c2s1,nt,nt,18µM,i,16µM,15µM
Cc1cccc(C)c1OCc1cc(C(=O)N(Cc2c(C)nn(C)c2C)C2CC2)no1,i,?,?,i,8.2µM,13µM
COc1cc(CNc2ccc3[nH]c(=O)[nH]c3c2)ccc1OCc1ccccc1F,i,?,i,i,16µM,21µM
CCc1ccc(CCC(=O)Nc2ccc(OC)cc2)o1,i,i,i,i,i,i
Cc1cccc(-c2cc3nc(C)cc(N4CC(C)CC(C)C4)n3n2)c1 (stereo unspecified),i,i,i,i,16.4µM,16.4µM
C=C(C)C1CCC(C)=C1CC(C)(C)/C=N\n1cnnc1 (stereo unspecified),i,i,i,i,21µM,10µM
CSCCC(Nc1ncnc2ccc(Br)cc12)C(=O)O (stereo unspecified),i,i,i,i,i,?
